In PubChem BioAssay (Tox21):
Calls of active or inactive are those of the source. Entries that show only a call come without a potency. Calls come from the whole dose curve; as a rule, active = well fitted curve in the direction sought with a large enough effect in the repeat runs; inconclusive = weak or mixed curves; inactive = flat fitted curve, though single readings scatter.

Test: qHTS assay to test for compound auto fluorescence at 535 nm (green) in HepG2 cell free culture (AID 720686)
Settings: Cell-free medium, green autofluorescence 485/535 nm; series mostly up to 91.3 µM
Source text: U.S. Tox21 Program National Center for Advancing Translational Sciences [NCATS] NIH Chemical Genomics Center [NCGC] U.S. Environmental Protection Agency [EPA] National Institutes of Environmental Health Sciences [NIEHS] National Toxicology Program [NTP] U.S. Food and Drug Administration [FDA] Tox21 Assay Overview: Compound auto fluorescence often interferes with screening of the compound library against various biological targets and signaling pathways. Some of these compounds may have fluorophoric properties. Such properties may interfere with the assay outputs resulting in false positives and/or negatives. To decrease such complications and ensure the compound activities are relevant in terms of biological response, the Tox21 10K compound library was screened for auto fluorescence. From the fluorophores used as reporter signals in our screening assays, the auto fluorescence equivalencies of compounds against three fluorophores have been evaluated: Triamterene, Fluorescein and Rose Bengal sodium for blue, green and red fluorescence, respectively. The fluorescence intensities were measured using Excitation/Emission wavelengths at 405/460nm, 485/535nm and 540/590nm for blue, green and red labels, respectively. This assay includes the green fluorescence data.
Tox21 Assay Protocol Summary: 5 uL of culture medium (MEM containing 10% FBS) per well was dispensed into black wall/clear bottom 1536-well plates using a Multidrop Combi Dispenser (ThermoFisher Scientific, Waltham, MA). After 23 nL compound or DMSO vehicle was transferred into assay plate by a pintool work station (Kalypsys, San Diego, CA), fluorescence intensities in the assay plates were measured by an Envision (PerkinElmer, Shelton, CT) plate reader using three labels for measuring blue, green and red fluorescence at […] 460, 535 and 590nm respectively.
Potency is the fitted concentration of half-maximal effect; tags give direction and shape of the fitted curve or compound fluorescence and quenching.

Structure (SMILES) | Potency
CC(C(=O)O)c1cccc(C(=O)c2ccccc2)c1 (stereo not given) | inactive
O=C(Nc1ccc(Cl)cc1)Nc1ccc(Cl)c(Cl)c1 | inactive
CCCCC(CC)COP(=O)(OCC(CC)CCCC)OCC(CC)CCCC (stereo not given) | inactive
CC(=O)O[C@]1(C(C)=O)CC[C@H]2[C@@H]3C=C(Cl)C4=CC(=O)[C@@H]5C[C@@H]5[C@]4(C)[C@H]3CC[C@@]21C | inactive
CC1=CC2C3CC(C=C3C)C2C1 (stereo not given) | inactive
OCCO | inactive
C=C(C)C1CC=C(C)CC1 (stereo not given) | inactive
CN(C)C(=N)N=C(N)N | inactive
CCCCOCCOCCOCCO | inactive
Nc1ccc(Nc2ccccc2)cc1 | inactive
CN(C)CCC=C1c2ccccc2CCc2ccccc21 | inactive
CN(C)CCN(Cc1cccs1)c1ccccn1 | inactive
COc1ccc(OC)c(C(O)CNC(=O)CN)c1 (stereo not given) | inactive
C#C[C@]1(O)CC[C@H]2[C@@H]3CCC4=Cc5oncc5C[C@]4(C)[C@H]3CC[C@@]21C | inactive
CCCCOCCOCCO | inactive
O=C(/C=C/C=C/c1ccc2c(c1)OCO2)N1CCCCC1 | inactive
O=C(c1ccc(OCCN2CCCCC2)cc1)c1c(-c2ccc(O)cc2)sc2cc(O)ccc12 | inactive
CCCCC(CC)COC(=O)c1ccc(N(C)C)cc1 (stereo not given) | inactive
Cc1ccc2c(n1)Oc1ccc(C(C)C(=O)OCC(=O)N(C)C)cc1C2 (stereo not given) | inactive
C[C@]12CC[C@H]3[C@@H](CCC4=CC(=O)CC[C@@]43C)[C@@H]1CC[C@@H]2C(=O)CO | inactive

Structure (SMILES) | Potency
Brc1cc(Oc2cc(Br)c(Br)c(Br)c2Br)c(Br)c(Br)c1Br | inactive
CC1=CCC(C(C)(C)O)CC1 (stereo not given) | inactive
Cn1cnc([N+](=O)[O-])c1Sc1ncnc2nc[nH]c12 | inactive
COC(=O)CCC(=O)OC | inactive
Cc1cccc(C(=O)O)c1 | inactive
COC(=O)Nc1nc2ccc(S(=O)c3ccccc3)cc2[nH]1 (stereo not given) | inactive
O=Cc1ccccc1O | inactive
O=C1OC2(c3cc(Br)c(O)c(Br)c3Oc3c2cc(Br)c(O)c3Br)c2c(Cl)c(Cl)c(Cl)c(Cl)c21 | 28.2 µM [fluorescent] (active)
CCCCC/C=C/C=C/C=O | inactive
c1ccc2sc(SSN3CCOCC3)nc2c1 | inactive
Nc1ncnc2nc[nH]c12 | inactive
O=C1c2cccc(O)c2C(=O)c2c(O)cccc21 | inactive
S=C(NC1CCCCC1)NC1CCCCC1 | inactive
C[Si](C)(C)O[Si](C)(C)C | inactive
CC(C)=CCCC(C)CCO (stereo not given) | inactive
CC(=O)C1(C)CC2=C(CCCC2(C)C)CC1C (stereo not given) | inactive
CC(=O)c1ccccn1 | inactive
O=C(c1ccccc1)c1ccc(O)cc1O | inactive
CCCCCCCCCCCO | inactive
c1ccc2c(c1)Oc1ccccc1S2 | inactive
